Compounds without any hit were thinned out: in the full panel of roughly 83,000, 20% have a hit.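 For each line, cells grew in 96-well plates with the test compound present at a single concentration for 48 hours.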 The source made the active and inactive calls. How the source made its calls: active means growth percent below 10; inactive means the rest.
Experiments:
Experiment in all cases: NCI-60 one-dose screen, 48 h (100 = growth as untreated, 0 = no growth, -100 = all killed)
Settings in all cases: 10 µM unless noted
SR leukemia = system: SR leukemia
RPMI-8226 leukemia = system: RPMI-8226 leukemia
OVCAR-8 ovarian = system: OVCAR-8 ovarian
OVCAR-5 ovarian = system: OVCAR-5 ovarian
OVCAR-4 ovarian = system: OVCAR-4 ovarian
SK-OV-3 ovarian = system: SK-OV-3 ovarian
IGROV1 ovarian = system: IGROV1 ovarian
OVCAR-3 ovarian = system: OVCAR-3 ovarian
HS 578T breast = system: HS 578T breast
NCI/ADR-RES ovarian = system: NCI/ADR-RES ovarian

Measured: growth

COc1cc(O)c2c(=O)c3c(CC=C(C)C)cc(OC)c(O)c3oc2c1
inactive: SR leukemia 24.7% | RPMI-8226 leukemia 29.8% | OVCAR-8 ovarian 26.4% | OVCAR-5 ovarian 51.2% | OVCAR-4 ovarian 52.5% | SK-OV-3 ovarian 17% | IGROV1 ovarian 41.7% | HS 578T breast 36.1%
active: OVCAR-3 ovarian 1.93%

CCOC(=O)C/C(=N\Nc1cc(=O)[nH]c2ccc(C)cc12)C(=O)OCC
inactive: SR leukemia 46.4% | RPMI-8226 leukemia 91.3% | OVCAR-8 ovarian 101% | OVCAR-5 ovarian 104% | OVCAR-4 ovarian 106% | SK-OV-3 ovarian 126% | IGROV1 ovarian 98% | OVCAR-3 ovarian 101% | HS 578T breast 91.8%

CC/C(=C(\c1ccc(Cl)cc1)c1ccc(OCCN2CCCCC2)cc1)c1ccc(O)cc1
inactive: OVCAR-8 ovarian 62.6% | OVCAR-5 ovarian 70.4% | OVCAR-4 ovarian 36.7% | SK-OV-3 ovarian 68.1% | IGROV1 ovarian 66.8% | OVCAR-3 ovarian 40.4% | HS 578T breast 46.5% | NCI/ADR-RES ovarian 53.3%
active: SR leukemia -11.2% | RPMI-8226 leukemia 1.63%

Cc1cc(=O)n(C(=S)Nc2ccc(Cl)cc2)c2cc(O)ccc12
inactive: SR leukemia 108% | RPMI-8226 leukemia 113% | OVCAR-8 ovarian 101% | OVCAR-5 ovarian 101% | OVCAR-4 ovarian 92.5% | SK-OV-3 ovarian 79.1% | IGROV1 ovarian 102% | OVCAR-3 ovarian 100%

Cc1nc2sc(C(=O)Nc3cccc4ccccc34)c(N)c2cc1C(=O)c1ccccc1
active: SR leukemia 7.17% | OVCAR-3 ovarian -26.4%
inactive: RPMI-8226 leukemia 15.6% | OVCAR-8 ovarian 23.7% | OVCAR-5 ovarian 32.3% | OVCAR-4 ovarian 51.8% | SK-OV-3 ovarian 39.7% | IGROV1 ovarian 24.8% | HS 578T breast 11.9%

COc1ccc(C/C(C)=C(\c2ccc(O)cc2)c2ccc(OCCN3CCCCC3)cc2)cc1
inactive: SR leukemia 22.1% | RPMI-8226 leukemia 71.9% | OVCAR-8 ovarian 90.7% | OVCAR-5 ovarian 83.2% | OVCAR-4 ovarian 87.1% | SK-OV-3 ovarian 105% | IGROV1 ovarian 80.6% | OVCAR-3 ovarian 88.9% | HS 578T breast 86.8%

O=CCCCOCc1ccccc1
inactive: SR leukemia 96% | RPMI-8226 leukemia 100% | OVCAR-8 ovarian 103% | OVCAR-5 ovarian 101% | OVCAR-4 ovarian 98.6% | SK-OV-3 ovarian 99.9% | IGROV1 ovarian 101% | OVCAR-3 ovarian 110% | HS 578T breast 92.9%

O=C(Nc1ccc(Nc2ccncc2)cc1)c1ccc(Nc2ccnc3ccc([N+](=O)[O-])cc23)cc1
inactive: RPMI-8226 leukemia 63.4% | OVCAR-8 ovarian 104% | OVCAR-5 ovarian 105% | OVCAR-4 ovarian 84.4% | SK-OV-3 ovarian 89.1% | IGROV1 ovarian 97% | OVCAR-3 ovarian 93.1% | HS 578T breast 110% | NCI/ADR-RES ovarian 106%
active: SR leukemia -14.2%

O=[N+]([O-])c1ccccc1Nc1ccc2ccccc2c1
inactive: SR leukemia 88.1% | RPMI-8226 leukemia 82.7% | OVCAR-8 ovarian 88.6% | OVCAR-5 ovarian 113% | OVCAR-4 ovarian 88% | SK-OV-3 ovarian 84.7% | IGROV1 ovarian 87% | OVCAR-3 ovarian 96.3% | HS 578T breast 72.5%

O=C(C[C@]1(O)C(=O)Nc2ccc(Br)cc21)c1ccco1
inactive: SR leukemia 97.9% | RPMI-8226 leukemia 100% | OVCAR-8 ovarian 98.2% | OVCAR-5 ovarian 106% | OVCAR-4 ovarian 104% | SK-OV-3 ovarian 95.2% | IGROV1 ovarian 92.7% | OVCAR-3 ovarian 102% | HS 578T breast 102%

COc1cc(/C=C/C(=O)c2cc(OC)c(OC)c(OC)c2)ccc1Oc1nc2c(c(=O)n(C)c(=O)n2C)n1C
inactive: OVCAR-8 ovarian 10.7% | OVCAR-4 ovarian 19.1% | SK-OV-3 ovarian 30.3% | HS 578T breast 26.7%
active: SR leukemia 8.62% | RPMI-8226 leukemia 6.12% | OVCAR-5 ovarian 5.82% | IGROV1 ovarian -8.8% | OVCAR-3 ovarian -48.4% | NCI/ADR-RES ovarian 0.709%

CC(C)C1C2=C(NCCN1C(=O)c1ccncc1)C(C)(C)N(Cc1ccccc1)C2=O (stereo unspecified)
inactive: SR leukemia 89.4% | RPMI-8226 leukemia 112% | OVCAR-8 ovarian 108% | OVCAR-5 ovarian 107% | OVCAR-4 ovarian 111% | SK-OV-3 ovarian 98.9% | IGROV1 ovarian 101% | OVCAR-3 ovarian 102% | HS 578T breast 109% | NCI/ADR-RES ovarian 99.4%

c1ccc(-c2c(-c3ccccc3)[n+](Cc3ccc4ccccc4c3)cn2Cc2ccc3ccccc3c2)cc1
active: SR leukemia -74.5% | RPMI-8226 leukemia -54.9% | OVCAR-8 ovarian -87.4% | OVCAR-5 ovarian -29.1% | OVCAR-4 ovarian -81.5% | SK-OV-3 ovarian -97.9% | IGROV1 ovarian -73.8% | OVCAR-3 ovarian -91.1% | HS 578T breast -27.8%
inactive: NCI/ADR-RES ovarian 70.5%

From PubChem BioAssay (NCI)
